Compound activity from PubChem.
TR-FRET SRC-2 ct: TR-FRET artefact, counter-screen to PPARgamma/SRC-2 agonist assay; actives 0.4% (n = 200,000); TR-FRET ratio at 8 µM; stronger effect = higher value; in the data active = TR-FRET ratio above about 2000
PPARg SRC-3 ag: PPARgamma-driven SRC-3 recruitment agonism. biochemical PPARgamma/SRC-3 coactivator recruitment assay. activation, % at 8 µM. actives 0.26% (n = 200,000); in the data active = activation above about 23%;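 note: 0% = DMSO and 100% = reference agonist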
SRC3 TRFRET art: flags TR-FRET format artefacts in PPARgamma SRC-3 recruitment agonist screen | TR-FRET artefact counter-screen, PPARgamma/SRC-3 format; stronger effect = higher value | TR-FRET ratio at 8 µM | actives 0.39% (n = 99,000) | AID 1048; in the data active = TR-FRET ratio above about 2000
PPARg SRC-2 ag: agonists of SRC-2 recruitment by human PPARgamma. actives 0.34% (n = 200,000). PPARgamma LBD-SRC-2 recruitment, biochemical. P37231. activation, % at 8 µM;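 note: 0% = vehicle and 100% = reference agonist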
SRC1 TRFRET art: TR-FRET artefact, counter-screen to PPARgamma/SRC-1 agonist assay. TR-FRET detection artefact counter-screen, emission ratio; stronger effect = higher value. TR-FRET ratio at 8 µM. actives 0.34% (n = 99,000); in the data active = TR-FRET ratio above about 2300
PPARg SRC1 recr: PPARgamma-driven SRC-1 recruitment agonism; P37231; PPARgamma-SRC-1 coactivator recruitment biochemical assay; activation, % at 8 µM; actives 0.41% (n = 200,000); AID 631; in the data active = activation above about 19%;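 note: 0% = DMSO and 100% = reference agonist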
PPARg SRC2 ag: human PPARgamma SRC-2 recruitment agonism, confirmation; shares compounds with PPARg SRC-3 ag; biochemical SRC-2 recruitment by PPARgamma; activation, % at 8 µM; actives 52% (n = 790); AID 1297;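 note: 0% = vehicle alone and 100% = reference agonist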
PPARg SRC1 ag: confirmation of agonists of SRC-1 recruitment by human PPARgamma. shares compounds with PPARg SRC-3 ag. PPARgamma–SRC-1 coactivator recruitment biochemical assay. activation, % at 8 µM. actives 43% (n = 790); in the data active = activation above about 20%;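 note: 0% = vehicle wells and 100% = reference agonist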
PPARg SRC3 ag: confirmation of agonists of SRC-3 recruitment by human PPARgamma; shares compounds with PPARg SRC-3 ag; actives 29% (n = 790); AID 1301; activation, % at 8 µM; biochemical PPARgamma-SRC-3 coactivator recruitment, agonist mode; in the data active = activation above about 24%;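 note: 0% = vehicle wells and 100% = reference agonist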
Active calls of the source: *; x = no result shown. Only some compounds are listed: those with a hit (about 0.9% of all), similar ones and a draw of the others. Cut-off read from the data, not from the text of the source, unless noted: active = activation above about 22%; inactive = the rest.

SMILES	TR-FRET SRC-2 ct	PPARg SRC-3 ag	SRC3 TRFRET art	PPARg SRC-2 ag	SRC1 TRFRET art	PPARg SRC1 recr	PPARg SRC2 ag	PPARg SRC1 ag	PPARg SRC3 ag
CC(C)C(Sc1nc(-c2ccccc2)cc(-c2ccccc2)c1C#N)C(=O)O (configuration not stated)	1171	3.8	1489	-6.9	1481	-5.2	x	x	x
COC(=O)c1ccc(NC(=O)CSc2ccccc2)cc1	1612	5.0	1619	-4.9	1964	1.6	x	x	x
COc1cccc2cc(C(=O)C3=C(O)C(=O)N(Cc4ccco4)C3c3cccnc3)oc12 (configuration not stated)	2226*	40.0*	x	25.5*	x	27.1*	23.1*	14.4	13.7
O=C(CSc1ccc(-c2cccc([N+](=O)[O-])c2)nn1)N1CCCCC1	1628	-0.1	1644	3.2	1776	11.4	x	x	x
Cc1ccc2nc(-c3ccc(SCC(=O)O)nc3)[nH]c2c1	1849	12.2	x	7.0	x	11.4	x	x	x
CC1CC(C(F)(F)F)n2nc(C(=O)O)cc2N1 (configuration not stated)	1390	-15.1	x	-0.4	x	-5.4	x	x	x
CCn1c(=O)cc(SCC(=O)NCc2ccc(C)cc2)c2ccccc21	3248*	75.6*	x	70.2*	x	50.0*	51.3*	33.9*	31.8*
CCOC(=O)c1sc2nc(CC(=O)OC)nc(NCc3ccco3)c2c1C	1592	-3.7	x	6.1	x	0.3	x	x	x
Cc1c(Cl)c(-c2n[nH]c(=S)n2-c2ccccc2)nn1C	2128*	16.8	2138*	23.7*	2260	19.9	25.0*	17.6	18.4
O=C(N/N=C/c1ccc(N2CCOCC2)o1)c1cccc(C(F)(F)F)c1	1609	12.7	x	23.6*	x	11.7	5.6	3.8	3.9
Clc1ccc(Cn2cccn2)cn1	1516	0.1	1454	3.4	1525	-1.9	x	x	x
O=C(CSc1ncnc2c1oc1ccccc12)NC1CCCCC1	2101*	32.9*	x	24.5*	x	64.5*	49.1*	36.8*	32.2*
S=c1[nH]nc(-c2ccco2)n1-c1ccc(Cl)cc1	1660	17.9	2067*	22.8*	2279	15.6	18.0	8.8	11.0
Cn1cc(CNCc2cn(C)nc2-c2ccc(C3CCCCC3)cc2)cn1	1597	2.2	1620	13.8	1659	1.8	x	x	x
O=c1c2ccccc2c(-c2n[nH]c(=S)o2)nn1Cc1ccccc1	2234*	15.8	2375*	27.8*	2576*	23.4*	48.7*	42.1*	30.9*
CC(=O)Nc1ccc(NC(=O)CC2Nc3cccc4cccc(c34)NC2=O)cc1 (configuration not stated)	1572	25.8*	x	10.5	x	6.0	9.6	12.4	7.0
CCOC(=O)c1sc(=S)n(-c2ccccc2Cl)c1SC	1889	30.7*	x	30.8*	x	29.5*	40.4*	35.9*	28.7*
COc1ccc(/C=C/C(=O)OCC(=O)Nc2ccc(Cl)cn2)cc1	1660	2.8	1781	14.8	1771	7.4	x	x	x
CCn1cc(CNC(=O)CCSc2nc(-c3ccco3)cc(C(F)(F)F)n2)cn1	1550	-4.5	x	3.1	x	3.0	x	x	x
COc1cc2oc3ccccc3c2cc1N(CC(=O)N1CCCCC1)S(=O)(=O)c1ccc(C)cc1	1490	-3.3	x	6.2	x	-7.2	x	x	x
CCOCCCNC(=O)CNC(=S)N(Cc1ccc(C)cc1)Cc1ccco1	1654	3.0	1508	-0.4	1814	0.8	x	x	x
COc1ccc2c(Cl)c(C(N)=O)sc2c1	2210*	19.4	2550*	36.6*	2690*	32.6*	36.0*	25.4*	24.6*
Cc1ccc(C)c(CN2CCCNC2=O)c1	1592	-1.3	x	9.2	x	2.9	x	x	x
CCn1c(=O)cc(SCC(=O)N2CCN(c3ccccc3F)CC2)c2ccccc21	2381*	33.6*	x	42.2*	x	29.8*	36.4*	22.8*	24.2*
O=C(c1ccc(OC2CCN(Cc3ccccn3)CC2)cc1)N1CCCCO1	1551	-5.0	1502	-2.4	1695	8.4	x	x	x
SMILES	TR-FRET SRC-2 ct	PPARg SRC-3 ag	SRC3 TRFRET art	PPARg SRC-2 ag	SRC1 TRFRET art	PPARg SRC1 recr	PPARg SRC2 ag	PPARg SRC1 ag	PPARg SRC3 ag
CCC(C)n1c(SCC(=O)Nc2cc(C)on2)nc2ccccc2c1=O (configuration not stated)	1498	-4.5	x	1.3	x	4.0	x	x	x
CNC(=S)N1N=C(c2ccc(Br)cc2)CC1c1ccc(Br)cc1 (configuration not stated)	3230*	50.8*	x	28.4*	x	30.0*	47.3*	37.4*	28.0*
CC(=O)N1N=C(c2ccc(C)o2)CC1c1ccc(Br)cc1 (configuration not stated)	1541	8.4	x	4.7	x	3.1	x	x	x
O=C(CSc1nnc(-c2cccs2)n1-c1ccccc1)Nc1ccccc1	1837	31.4*	x	63.6*	x	45.5*	19.8	16.7	9.1
O=C(CSc1c2c(nc3ccccc13)CCCC2)NCc1ccco1	1765	12.4	1591	13.4	2158	21.2*	5.8	3.5	3.6
COc1ccc(OC)c(S(=O)(=O)NCCc2ccccc2)c1	1490	1.1	x	1.2	x	1.8	x	x	x
N#Cc1cccc(NC(=O)CSc2ccc3c4c(cccc24)C(=O)c2ccccc2-3)c1	1641	19.2	x	6.0	x	5.7	x	x	x
CCOC(=O)c1ccc2c(c1)[nH]c(=S)n2CC	1960	20.2	2330*	28.1*	2451*	23.1*	50.1*	37.2*	30.4*
Oc1ccc(NCc2cccc(OCc3ccccc3)c2)cc1	1789	2.8	1844	13.9	1900	23.9*	-1.3	-1.5	2.3
Cc1cccc(-c2ccc(C=Nc3c(C)n(C)n(-c4ccccc4)c3=O)o2)c1	1999*	38.7*	x	30.0*	x	22.7*	20.0	17.9	14.2
COc1cc(C(=O)NCc2ccc3c(c2)OCO3)ccc1OCc1c(C)noc1C	1774	20.3	x	24.9*	x	5.2	-0.6	0.2	-1.9
COc1ccccc1Nc1nc2ccccc2[nH]1	1580	26.6*	x	7.9	x	10.7	8.5	7.4	4.5
O=C(Cc1cccc2ccccc12)Nc1ccc(-c2cc3ccccc3oc2=O)cc1	2296*	10.8	x	7.7	x	24.4*	23.9*	17.9	10.1
COCCNc1oc(-c2cccs2)nc1S(=O)(=O)c1ccc(C)cc1	1626	4.9	1609	-3.6	1747	3.7	x	x	x
CC(C)OC(=O)CC1C(=O)NCCN1C(=S)NC(=O)c1ccc(F)cc1 (configuration not stated)	1569	1.7	1981	3.1	1729	12.1	x	x	x
CCCC1O[C@@H]2C[C@H]3[C@@H]4CCC5=CC(=O)C=C[C@]5(C)[C@H]4[C@@H](O)C[C@]3(C)[C@]2(C(=O)CO)O1 (some centres not stated)	1649	6.7	1556	5.6	1864	1.5	x	x	x
CCc1nnc(NS(=O)(=O)c2ccc(N/C=C\C(=O)c3cccc4ccccc34)cc2)s1	1761	48.0*	1728	23.8*	1902	23.2*	22.8*	22.2*	41.2*
